# According to PubChem BioAssay (EPA / NIEHS):
# Activity calls are given as the source filed them. The calls were made as follows: active = hit-call score of the fitted dose curve at least 0.9, where 1 is the maximum; inactive = score below 0.9.
# Legend:
# Settings in all cases: mRNA level, 48 h; actives raise or lower the signal
# [1] = read-out: Lipoprotein lipase (LPL), LPL (gene 4023); test: LTEA_HepaRG_LPL: Life Technologies and Expression Analysis (LTEA) Assay for Lipoprotein lipase (LPL) using HepaRG (AID 2283515)
# Method in brief: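 Concentration-response testing used half-log steps from 100 uM in 0.5% DMSO on human HepaRG cells, 48 h, duplicate wells. Phenobarbital 1 mM served as induction control; LPL mRNA was normalized to ACTB, GAPDH, POLR2A.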
# [2] = read-out: matrix metalloproteinase-10 (MMP10), MMP10 (gene 4319); test: LTEA_HepaRG_MMP10: Life Technologies and Expression Analysis (LTEA) Assay for matrix metalloproteinase-10 (MMP10) using HepaRG (AID 2283517)
# Method in brief: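 In differentiated HepaRG cultures kept in 0.5% DMSO, test chemicals act for 48 h over an eight-point range with a top dose of 100 uM. Expression is then quantified by TaqMan RT-PCR against ACTB, GAPDH and POLR2A.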
# MYC, MYC (gene 4609) = test: LTEA_HepaRG_MYC: Life Technologies and Expression Analysis (LTEA) Assay for MYC using HepaRG (AID 2283518)
# Method in brief: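 Expression changes were scored by TaqMan qRT-PCR with ACTB, GAPDH and POLR2A normalization. Cultures in serum-free induction medium received duplicate 8-point concentration series, highest 100 uM, for 48 h; DMSO (0.5%) served as baseline.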
# [3] = read-out: matrix metalloproteinase-3 (MMP3), MMP3 (gene 4314); test: LTEA_HepaRG_MMP3: Life Technologies and Expression Analysis (LTEA) Assay for matrix metalloproteinase-3 (MMP3) using HepaRG (AID 2283519)
# Method in brief: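 Human liver HepaRG cultures received chemicals (top concentration 100 uM, 0.5% DMSO) for 48 h in duplicate. MMP3 mRNA induction or loss was then assessed via TaqMan qRT-PCR with housekeeping-gene normalisation.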
# [4] = read-out: Paternally Expressed 10 (PEG10), PEG10 (gene 23089); test: LTEA_HepaRG_PEG10: Life Technologies and Expression Analysis (LTEA) Assay for Paternally Expressed 10 (PEG10) using HepaRG (AID 2283520);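 as to AC50: differentiated HepaRG human liver cells in serum-free induction medium with 0.5% DMSO; PEG10 transcript by qRT-PCR normalised to ACTB GAPDH and POLR2A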
# Method in brief: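 Human HepaRG cultures are dosed for 48 h across an eight-point half-log series starting at 100 uM, with 0.5% DMSO as vehicle and baseline. Gain or loss of PEG10 transcript is measured by qRT-PCR and fitted in both directions.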
# [5] = read-out: Protein phosphatase 2A (PPP2R4), PTPA (gene 5524); test: LTEA_HepaRG_PPP2R4: Life Technologies and Expression Analysis (LTEA) Assay for Protein phosphatase 2A (PPP2R4) using HepaRG (AID 2283522)
# Method in brief: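 Cells were plated, cultured 48 h, switched to serum-free induction medium, then dosed for 48 h (8 points, max 100 uM, 0.5% DMSO). RNA was isolated and PPP2R4 expression measured by TaqMan qRT-PCR.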
# [6] = read-out: Phosphatase and tensin (PTEN), PTEN (gene 5728); test: LTEA_HepaRG_PTEN: Life Technologies and Expression Analysis (LTEA) Assay for Phosphatase and tensin (PTEN) using HepaRG (AID 2283523)
# Method in brief: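 Expression of PTEN is quantified in the human liver line HepaRG following two days of dosing (top concentration 100 uM, half-log dilutions, 0.5% DMSO). Values derive from bidirectional curve fitting relative to DMSO controls.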
# [7] = read-out: Pyruvate Dehydrogenase Kinase 4 (PDK4), PDK4 (gene 5166); test: LTEA_HepaRG_PDK4: Life Technologies and Expression Analysis (LTEA) Assay for Pyruvate Dehydrogenase Kinase 4 (PDK4) using HepaRG (AID 2283525)
# Method in brief: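 Eight-point, half-log concentration series (max 100 uM, 0.5% DMSO) applied to differentiated HepaRG cells for 48 h in duplicate. Endpoint: PDK4 mRNA induction or repression by qRT-PCR against DMSO baseline.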
# [8] = read-out: NAD(P)H dehydrogenase [quinone] 1 (NQO1), NQO1 (gene 1728); test: LTEA_HepaRG_NQO1: Life Technologies and Expression Analysis (LTEA) Assay for NAD(P)H dehydrogenase [quinone] 1 (NQO1) using HepaRG (AID 2283526)
# Method in brief: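 Transcript induction or suppression is quantified by qRT-PCR in human HepaRG liver cells dosed for 48 hours. Eight half-log concentrations topping at 100 uM are used, with 0.5% DMSO as vehicle and baseline.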
# [9] = read-out: succinate dehydrogenase complex iron sulfur subunit B (SDHB), SDHB (gene 6390); test: LTEA_HepaRG_SDHB: Life Technologies and Expression Analysis (LTEA) Assay for succinate dehydrogenase complex iron sulfur subunit B (SDHB) using HepaRG (AID 2283528)
# Method in brief: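 Readout is SDHB transcript level by qRT-PCR, normalised to three housekeeping genes and fitted bidirectionally against 0.5% DMSO vehicle. Human HepaRG cells were treated for 48 h at up to 100 uM.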
# [10] = read-out: Signal transducer and activator of transcription 3 (Homo sapiens) (UniProt P40763); test: LTEA_HepaRG_STAT3: Life Technologies and Expression Analysis (LTEA) Assay for Signal transducer and activator of transcription (STAT3) using HepaRG (AID 2283529)
# Method in brief: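 In this transcriptional endpoint, HepaRG cultures receive test chemicals at up to 100 uM for 48 h, tested in duplicate. STAT3 mRNA is normalized to ACTB, GAPDH and POLR2A.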
# [11] = read-out: solute carrier (SLCO1B1), SLCO1B1 (gene 10599); test: LTEA_HepaRG_SLCO1B1: Life Technologies and Expression Analysis (LTEA) Assay for solute carrier (SLCO1B1) using HepaRG (AID 2283530)
# Method in brief: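 Human HepaRG cultures treated for 48 h with an eight-concentration half-log series topping at 100 uM; SLCO1B1 measured by qRT-PCR and fitted bidirectionally relative to DMSO.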
# [12] = read-out: sulfotransferase 2A1 (SULT2A1), SULT2A1 (gene 6822); test: LTEA_HepaRG_SULT2A1: Life Technologies and Expression Analysis (LTEA) Assay for sulfotransferase 2A1 (SULT2A1) using HepaRG (AID 2283531)
# Method in brief: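 Gene-expression endpoint in a human liver cell line: SULT2A1 mRNA change after 48 h chemical treatment, curves fitted in both directions relative to 0.5% DMSO vehicle. Concentrations spanned eight half-log steps from 100 uM.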
# [13] = read-out: Transforming Growth Factor (TGFA), TGFA (gene 7039); test: LTEA_HepaRG_TGFA: Life Technologies and Expression Analysis (LTEA) Assay for Transforming Growth Factor (TGFA) using HepaRG (AID 2283532)
# Method in brief: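 Gene expression of TGFA was quantified by qRT-PCR after human HepaRG cells were treated for 48 h with test chemicals (eight concentrations, highest 100 uM, 0.5% DMSO). Activity in either direction was fitted relative to DMSO.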
# [14] = read-out: Transforming Growth Factor (TGFB1), TGFB1 (gene 7040); test: LTEA_HepaRG_TGFB1: Life Technologies and Expression Analysis (LTEA) Assay for Transforming Growth Factor (TGFB1) Transporter using HepaRG (AID 2283533)
# Method in brief: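 Eight-point concentration-response (max 100 uM, half-log) in HepaRG under serum-free induction conditions, 48 h. TGFB1 mRNA by qRT-PCR, housekeeping-normalized.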
# [15] = read-out: MicroRNA 122 (MIR122), gene 406906; test: LTEA_HepaRG_MIR122: Life Technologies and Expression Analysis (LTEA) Assay for MicroRNA 122 (MIR122) using HepaRG (AID 2283516); also: the transcript read is the microRNA miR-122
# Method in brief: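 Human liver HepaRG cultures receive test chemicals for 48 h at eight half-log concentrations from 100 uM. Expression is quantified by qRT-PCR with ACTB/GAPDH/POLR2A normalization and fitted bidirectionally against 0.5% DMSO.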
# [16] = read-out: Nuclear factor NF-kappa-B p105 subunit (Homo sapiens) (UniProt P19838); test: LTEA_HepaRG_NFKB1: Life Technologies and Expression Analysis (LTEA) Assay for Nuclear Factor Kappa B Subunit 1 (NFKB1) using HepaRG (AID 2283521);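 also: differentiated human HepaRG liver cells in serum-free induction medium; TaqMan qRT-PCR transcript normalised to ACTB GAPDH and POLR2A housekeeping genes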
# Method in brief: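 HepaRG, 48 h exposure; 8-pt half-log series from 100 uM in 0.5% DMSO; duplicates. Readout: NFKB1 mRNA by qRT-PCR (Fluidigm arrays), housekeeping-normalized. Gain/loss fit vs DMSO baseline.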
# [17] = read-out: Nuclear factor erythroid 2-related factor 2 (Homo sapiens) (UniProt Q16236); test: LTEA_HepaRG_NFE2L2: Life Technologies and Expression Analysis (LTEA) Assay for Nuclear factor erythroid 2-related factor 2 (NFE2L2) Transcription Factor using HepaRG (AID 2283527);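 also: TaqMan qRT-PCR transcript level normalised to ACTB GAPDH and POLR2A housekeeping genes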
# Method in brief: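 Human liver HepaRG line treated in duplicate for 48 h with an eight-point series topping at 100 uM. Gene expression of NFE2L2 by qRT-PCR, bidirectionally fitted against the vehicle control.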
# [18] = read-out: solute carrier (SLC22A1), SLC22A1 (gene 6580); test: LTEA_HepaRG_SLC22A1: Life Technologies and Expression Analysis (LTEA) Assay for solute carrier (SLC22A1) using HepaRG (AID 2283524)
# Method in brief: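 Transcript induction or suppression of SLC22A1 in human HepaRG cultures is scored after 48 h chemical treatment, with DMSO (0.5%) as baseline for bidirectional fitting. Concentrations span eight half-log points topping at 100 uM.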
# Chain of Signal transducer and activator of transcription 3 (Homo sapiens) (P40763 whole entry, looked up): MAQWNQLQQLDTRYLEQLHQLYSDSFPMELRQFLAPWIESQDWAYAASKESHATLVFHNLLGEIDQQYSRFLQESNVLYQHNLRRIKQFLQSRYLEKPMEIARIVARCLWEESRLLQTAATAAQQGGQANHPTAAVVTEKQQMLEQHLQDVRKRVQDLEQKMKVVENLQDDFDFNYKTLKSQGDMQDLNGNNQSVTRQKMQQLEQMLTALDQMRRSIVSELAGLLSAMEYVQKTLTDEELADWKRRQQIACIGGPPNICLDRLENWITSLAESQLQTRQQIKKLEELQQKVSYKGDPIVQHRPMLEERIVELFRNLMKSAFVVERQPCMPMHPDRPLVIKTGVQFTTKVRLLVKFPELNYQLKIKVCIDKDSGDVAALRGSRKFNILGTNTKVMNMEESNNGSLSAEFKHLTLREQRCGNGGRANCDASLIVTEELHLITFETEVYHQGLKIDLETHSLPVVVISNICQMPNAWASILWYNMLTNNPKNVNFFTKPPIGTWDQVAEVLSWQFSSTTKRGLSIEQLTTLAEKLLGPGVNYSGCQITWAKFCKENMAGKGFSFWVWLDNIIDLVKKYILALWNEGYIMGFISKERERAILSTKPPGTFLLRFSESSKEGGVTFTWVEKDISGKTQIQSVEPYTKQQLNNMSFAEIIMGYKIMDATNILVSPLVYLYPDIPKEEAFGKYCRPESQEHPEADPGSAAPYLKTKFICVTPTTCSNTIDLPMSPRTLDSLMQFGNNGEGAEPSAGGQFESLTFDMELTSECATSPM
# Chain of Nuclear factor NF-kappa-B p105 subunit (Homo sapiens) (P19838 whole entry, looked up): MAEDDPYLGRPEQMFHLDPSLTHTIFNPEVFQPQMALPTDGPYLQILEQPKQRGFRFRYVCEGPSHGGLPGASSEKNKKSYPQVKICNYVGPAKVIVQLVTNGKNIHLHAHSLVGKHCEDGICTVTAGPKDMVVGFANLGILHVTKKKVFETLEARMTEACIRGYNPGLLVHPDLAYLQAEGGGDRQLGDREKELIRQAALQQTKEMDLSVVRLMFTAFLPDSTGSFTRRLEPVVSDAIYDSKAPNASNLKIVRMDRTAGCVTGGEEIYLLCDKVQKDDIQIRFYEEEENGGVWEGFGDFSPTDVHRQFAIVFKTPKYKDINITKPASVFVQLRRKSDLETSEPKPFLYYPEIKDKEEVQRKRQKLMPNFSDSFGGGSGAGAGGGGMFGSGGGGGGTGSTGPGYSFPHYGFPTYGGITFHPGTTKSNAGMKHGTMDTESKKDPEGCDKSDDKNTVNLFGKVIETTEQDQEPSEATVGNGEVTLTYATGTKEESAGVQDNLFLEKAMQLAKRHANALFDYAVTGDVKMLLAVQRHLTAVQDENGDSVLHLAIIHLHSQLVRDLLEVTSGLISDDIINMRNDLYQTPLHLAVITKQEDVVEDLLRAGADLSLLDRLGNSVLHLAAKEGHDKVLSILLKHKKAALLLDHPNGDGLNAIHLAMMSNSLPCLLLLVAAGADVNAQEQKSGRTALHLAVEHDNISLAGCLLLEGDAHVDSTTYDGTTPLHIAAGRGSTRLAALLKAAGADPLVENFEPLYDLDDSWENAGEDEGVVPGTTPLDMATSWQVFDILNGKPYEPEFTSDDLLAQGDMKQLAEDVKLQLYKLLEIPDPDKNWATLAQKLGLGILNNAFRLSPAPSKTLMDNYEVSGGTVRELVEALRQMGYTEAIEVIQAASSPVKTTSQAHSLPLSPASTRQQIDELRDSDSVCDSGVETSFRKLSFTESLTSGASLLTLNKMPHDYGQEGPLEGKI
# Chain of Nuclear factor erythroid 2-related factor 2 (Homo sapiens) (Q16236 whole entry, looked up): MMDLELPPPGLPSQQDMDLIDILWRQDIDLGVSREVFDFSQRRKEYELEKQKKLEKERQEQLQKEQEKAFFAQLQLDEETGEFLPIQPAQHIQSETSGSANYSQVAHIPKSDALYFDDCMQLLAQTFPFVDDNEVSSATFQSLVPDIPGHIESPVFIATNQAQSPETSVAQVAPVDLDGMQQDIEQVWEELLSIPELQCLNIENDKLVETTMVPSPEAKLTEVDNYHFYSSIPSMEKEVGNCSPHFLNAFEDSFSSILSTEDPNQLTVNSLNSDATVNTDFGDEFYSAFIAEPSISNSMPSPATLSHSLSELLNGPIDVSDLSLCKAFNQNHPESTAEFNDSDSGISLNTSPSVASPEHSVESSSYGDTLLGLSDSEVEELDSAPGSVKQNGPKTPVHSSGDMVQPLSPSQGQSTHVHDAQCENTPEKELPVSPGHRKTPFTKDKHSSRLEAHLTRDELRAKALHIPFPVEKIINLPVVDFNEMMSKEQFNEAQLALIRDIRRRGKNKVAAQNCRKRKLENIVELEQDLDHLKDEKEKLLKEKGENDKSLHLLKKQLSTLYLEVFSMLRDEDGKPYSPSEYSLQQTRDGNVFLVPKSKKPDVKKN
structure (smiles),measurement,setting,value
CC(C)c1nnc2ccc(-c3ocnc3-c3cc(F)ccc3F)cn12,outcome,[1],inactive
same,outcome,[2],inactive
same,outcome,"MYC, MYC (gene 4609)",inactive
same,AC50,[3],7.09 µM (active)
same,outcome,[4],inactive
same,outcome,[5],inactive
same,outcome,[6],inactive
same,outcome,[7],inactive
same,outcome,[8],inactive
same,outcome,[9],inactive
same,outcome,[10],inactive
same,AC50,[11],50 µM (active)
same,AC50,[12],94 µM (active)
same,outcome,[13],inactive
same,outcome,[14],inactive
NC(=O)N1c2ccccc2C=Cc2ccccc21,outcome,[1],inactive
same,outcome,[15],inactive
same,outcome,[2],inactive
same,outcome,"MYC, MYC (gene 4609)",inactive
same,outcome,[3],inactive
same,outcome,[4],inactive
same,outcome,[16],inactive
same,outcome,[5],inactive
same,outcome,[6],inactive
same,outcome,[7],inactive
same,outcome,[8],inactive
same,outcome,[17],inactive
same,outcome,[9],inactive
same,outcome,[10],inactive
same,outcome,[12],inactive
same,outcome,[13],inactive
same,outcome,[14],inactive
CCCCOC(=O)c1ccccc1,outcome,[1],inactive
same,outcome,[2],inactive
same,outcome,"MYC, MYC (gene 4609)",inactive
same,outcome,[3],inactive
same,outcome,[4],inactive
same,outcome,[16],inactive
same,outcome,[5],inactive
same,outcome,[6],inactive
same,outcome,[7],inactive
same,outcome,[8],inactive
same,outcome,[17],inactive
same,outcome,[9],inactive
same,outcome,[10],inactive
same,outcome,[11],inactive
same,outcome,[12],inactive
same,outcome,[13],inactive
same,outcome,[14],inactive
OCCNCCO,outcome,[1],inactive
same,outcome,[15],inactive
same,outcome,[2],inactive
same,outcome,"MYC, MYC (gene 4609)",inactive
same,outcome,[3],inactive
same,outcome,[4],inactive
same,outcome,[5],inactive
same,outcome,[6],inactive
same,AC50,[7],50 µM (active)
same,outcome,[8],inactive
same,outcome,[17],inactive
same,outcome,[9],inactive
same,outcome,[10],inactive
same,AC50,[12],21.9 µM (active)
same,outcome,[13],inactive
same,outcome,[14],inactive
NC(=O)NN=Cc1ccc([N+](=O)[O-])o1,outcome,[1],inactive
same,AC50,[2],9.92 µM (active)
same,AC50,"MYC, MYC (gene 4609)",0.151 µM (active)
same,AC50,[3],0.256 µM (active)
same,outcome,[4],inactive
same,outcome,[16],inactive
same,outcome,[5],inactive
same,outcome,[6],inactive
same,outcome,[18],inactive
same,outcome,[7],inactive
same,AC50,[8],11.4 µM (active)
same,outcome,[17],inactive
same,outcome,[9],inactive
same,outcome,[10],inactive
same,outcome,[12],inactive
same,AC50,[13],0.196 µM (active)
same,outcome,[14],inactive
O=S1(=O)CCCO1,outcome,[1],inactive
same,outcome,[2],inactive
same,outcome,"MYC, MYC (gene 4609)",inactive
same,outcome,[3],inactive
same,outcome,[4],inactive
same,outcome,[5],inactive
same,outcome,[6],inactive
same,outcome,[7],inactive
same,outcome,[8],inactive
same,outcome,[17],inactive
same,outcome,[9],inactive
same,outcome,[10],inactive
same,outcome,[11],inactive
same,outcome,[12],inactive
same,outcome,[13],inactive
same,outcome,[14],inactive
Cc1nc(-c2ccccn2)ncc1C(=O)Nn1cc(C)c2cc(F)ccc21,outcome,[1],inactive
same,outcome,[2],inactive
same,outcome,"MYC, MYC (gene 4609)",inactive
same,outcome,[3],inactive
same,AC50,[4],34.2 µM (active)
same,outcome,[16],inactive
same,outcome,[5],inactive
same,outcome,[6],inactive
same,outcome,[7],inactive
same,outcome,[8],inactive
same,outcome,[17],inactive
same,outcome,[9],inactive
same,outcome,[10],inactive
same,outcome,[12],inactive
same,outcome,[13],inactive
same,outcome,[14],inactive
NNC(=O)c1ccncc1,outcome,[15],inactive
same,outcome,[2],inactive
same,outcome,"MYC, MYC (gene 4609)",inactive
same,outcome,[3],inactive
same,outcome,[4],inactive
same,outcome,[16],inactive
same,outcome,[5],inactive
same,outcome,[6],inactive
same,outcome,[18],inactive
same,outcome,[7],inactive
same,outcome,[8],inactive
same,outcome,[17],inactive
same,outcome,[9],inactive
same,outcome,[10],inactive
same,outcome,[12],inactive
same,outcome,[13],inactive
same,outcome,[14],inactive
O=C(O)c1ccc2c(c1)nc(C(=O)NC1CCN(C3CC3)CC1)n2Cc1cc(-c2ccc(Cl)s2)on1,outcome,[1],inactive
same,outcome,[15],inactive
same,outcome,[2],inactive
same,outcome,"MYC, MYC (gene 4609)",inactive
same,outcome,[3],inactive
same,outcome,[4],inactive
same,outcome,[16],inactive
same,outcome,[5],inactive
same,outcome,[6],inactive
same,outcome,[7],inactive
same,outcome,[8],inactive
same,outcome,[17],inactive
same,outcome,[9],inactive
same,outcome,[10],inactive
same,outcome,[11],inactive
same,outcome,[12],inactive
same,outcome,[13],inactive
same,outcome,[14],inactive
O=C(O)c1cccc(C(=O)O)c1,outcome,[1],inactive
same,outcome,[2],inactive
same,outcome,"MYC, MYC (gene 4609)",inactive
same,outcome,[3],inactive
same,outcome,[4],inactive
same,outcome,[5],inactive
same,outcome,[6],inactive
same,outcome,[18],inactive
same,outcome,[7],inactive
same,outcome,[8],inactive
same,outcome,[17],inactive
same,outcome,[9],inactive
same,outcome,[10],inactive
same,outcome,[11],inactive
same,outcome,[12],inactive
same,outcome,[13],inactive
